High-throughput results as filed in PubChem.
Only some compounds are listed: those with a hit (about 4.7% of all), similar ones and a draw of the others.
D1 antagonist: antagonists of human D1 dopamine receptor; P21728; HEK293 TREx D1 cells, calcium flux, dopamine EC80; stronger effect = lower value; activity change, negative = inhibition, % at 10 µM; 360,000 compounds, 3.2% hits; AID 504652; in the data active = activity change below about -30%; also: % is scaled to controls: 0 for no effect and ±100 for the full control effect
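Tetracycline-induced HEK293 Trex D1 cells, force-coupled to calcium, dye-loaded; compounds added and read 180 s, then EC80 dopamine added and calcium flux tracked kinetically another 180 s.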
TRHR enhancer: TRH receptor (human) allosteric enhancement. P34981. TRHR cells, fluo-8 calcium fluorescence, EC20 TRH enhancement. enhancement, % at 2 µM. 360,000 compounds, 0.66% hits. AID 493056; in the data active = enhancement above about 30%; also: 0% is about no effect
Target sequence (P34981 whole entry, looked up): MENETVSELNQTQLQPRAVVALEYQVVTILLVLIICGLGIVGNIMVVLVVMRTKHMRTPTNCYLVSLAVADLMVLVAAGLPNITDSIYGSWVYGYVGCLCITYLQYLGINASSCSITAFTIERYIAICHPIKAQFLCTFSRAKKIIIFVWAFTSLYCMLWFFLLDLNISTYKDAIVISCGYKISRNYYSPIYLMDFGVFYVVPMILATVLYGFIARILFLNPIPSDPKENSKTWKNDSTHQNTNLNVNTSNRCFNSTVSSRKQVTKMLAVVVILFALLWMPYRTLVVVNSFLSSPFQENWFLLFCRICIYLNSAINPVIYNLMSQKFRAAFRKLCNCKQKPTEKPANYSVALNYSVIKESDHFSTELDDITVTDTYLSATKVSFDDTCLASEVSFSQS
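TRHR-expressing cells loaded with fluo-8 calcium dye were read kinetically (ex 480/em 530) during compound addition, then stimulated with an EC20 of TRH (10 nM final). Enhancement of the Gq-mediated intracellular calcium response was scored.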
TRHR ag: TRH receptor (human) agonism; 360,000 compounds, 0.18% hits; activation, % at 2 µM; P34981; TRHR cells, calcium flux fluo-8, FDSS agonist mode; also: 0% is about no effect
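Fluo-8-loaded TRHR cells; 10 s baseline, compound added, kinetic Ca2+ fluorescence read 1/s, agonist mode.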
D1 PAM: enhances dopamine response at the human D1 receptor; P21728; HEK293 TREx D1 cells, calcium flux, dopamine EC20 potentiation; potentiation, % at 10 µM; 360,000 compounds, 0.036% hits; AID 504651; in the data active = potentiation above about 30%; also: 0% is about no effect
D1 agonist: human D1 receptor agonism | activation, % at 2 µM | HEK293 T-REx D1 cells, calcium flux, agonist mode | P21728 | 360,000 compounds, 1% hits; also: 0% is about no effect
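Tetracycline-induced HEK293 TREx D1 cells, force-coupled to calcium signalling, were dye-loaded with a no-wash calcium kit. Compound was pin-added after a 10 s baseline. Fluorescence was read kinetically at 1 cycle/s for 180 s, with calcium rises flagged as agonism.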
Active calls of the source: *. Rule as the data show it, unless noted: active = activation above about 30%; inactive = the rest.

How did CC(C)c1ccc(C2c3c(-c4ccccc4O)n[nH]c3C(=O)N2Cc2ccncc2)cc1 (centres undefined) do in these assays?
D1 antagonist: 5; TRHR enhancer: 7; TRHR ag: 2; D1 PAM: 3; D1 agonist: 0

How did CCOc1ccc2nc(N3CCC(C(=O)NCCCN4CCOCC4)CC3)sc2c1 do in these assays?
D1 antagonist: 4; TRHR enhancer: -2; TRHR ag: 0; D1 PAM: 1; D1 agonist: 1

What do the screens show for `CCc1ccc(S(=O)(=O)c2nnn(-c3cccc(C)c3)c2N)cc1`?
D1 antagonist: -30*; TRHR enhancer: -1; TRHR ag: 6; D1 PAM: 1; D1 agonist: 64*

How did NNC(=O)c1c(O)c2cccc3c2n(c1=O)CCC3 do in these assays?
D1 antagonist: 15; TRHR enhancer: -10; TRHR ag: -1; D1 PAM: -1; D1 agonist: 4

How did CC(=O)N1CCCc2cc(S(=O)(=O)N(C)CC(=O)Nc3ccc(C(C)C)cc3)ccc21 do in these assays?
D1 antagonist: -11; TRHR enhancer: -1; TRHR ag: 0; D1 PAM: -4; D1 agonist: 7

How did Cc1ccccc1C(=O)Nc1nc2nc(C)c(C)c(=O)n2[nH]1 do in these assays?
D1 antagonist: -5; TRHR enhancer: -2; TRHR ag: -1; D1 PAM: 0; D1 agonist: 2

What do the screens show for `CCOc1ccc(Nc2cc(C)nc(N3CCOCC3)n2)cc1`?
D1 antagonist: -14; TRHR enhancer: -2; TRHR ag: -1; D1 PAM: 1; D1 agonist: 1

Results for CCCCN1CC(=O)N2[C@H]3c4cc(Cl)ccc4OC[C@@H]3[C@H](C(=O)OCC)[C@]2(C)C1=O ?
D1 antagonist: -13; TRHR enhancer: -1; TRHR ag: 0; D1 PAM: 4; D1 agonist: 2

Results for CCN(CC)CCNC(=O)c1ccc(NC(=O)COc2ccc3c(c2)CCC3)cc1 ?
D1 antagonist: -23; TRHR enhancer: 1; TRHR ag: 0; D1 agonist: 12

How did O=C(CSCc1ccccc1Cl)NN=C1CCCCCC1 do in these assays?
D1 antagonist: 6; TRHR enhancer: -3; TRHR ag: 0; D1 PAM: 1; D1 agonist: 2

How did Cc1ccc(S(=O)(=O)c2cc3c(=O)n4ccccc4nc3n(Cc3ccco3)c2=N)cc1 do in these assays?
D1 antagonist: -32*; TRHR enhancer: -9; TRHR ag: 15; D1 PAM: 0; D1 agonist: 9

What do the screens show for `Cc1ccc(C(=O)OC2OC(=O)C(Cl)=C2N2CCOCC2)cc1` (centres undefined)?
D1 antagonist: -17; TRHR enhancer: 30*; TRHR ag: 1; D1 PAM: -5; D1 agonist: 9

How did CCOCc1c(C(=O)Nc2ccc3nc(N4CCOCC4)sc3c2)oc2ccccc12 do in these assays?
D1 antagonist: -32*; TRHR enhancer: -2; TRHR ag: 0; D1 PAM: -8; D1 agonist: 0

How did C#CCOCCOCCOCCNc1nc(N2CCN(C(=O)Cn3cc(CCCCN)nn3)CC2)nc(N2CCN(C(=O)Cn3cc(CC(C)O)nn3)CC2)n1 (centres undefined) do in these assays?
D1 antagonist: -32*; TRHR enhancer: 7; TRHR ag: 0; D1 PAM: -10; D1 agonist: -2

What do the screens show for `O=C(/C=C/c1ccccc1Cl)N1CCN(c2ncccn2)CC1`?
D1 antagonist: -31*; TRHR enhancer: -1; TRHR ag: 0; D1 PAM: -2; D1 agonist: 3

How did Cc1ccc2c(C)c(C(=O)NCCN3CCOC3=O)oc2c1C do in these assays?
D1 antagonist: -6; TRHR enhancer: 6; TRHR ag: 0; D1 PAM: 2; D1 agonist: 0

How did COc1ccc(CNc2oc(/C=C/c3cc(OC)c(OC)c(OC)c3)nc2C#N)cc1 do in these assays?
D1 antagonist: 4; TRHR enhancer: 1; TRHR ag: 4; D1 PAM: 1; D1 agonist: 40*

Results for O=C(NC(=S)NNC(=O)c1ccco1)c1ccc(Br)cc1 ?
D1 antagonist: 5; TRHR enhancer: -5; TRHR ag: 1; D1 PAM: -3; D1 agonist: 47*

Results for COc1cc(SC)ccc1C(=O)OCC(=O)NCC(C)C ?
D1 antagonist: 0; TRHR enhancer: 7; TRHR ag: 0; D1 PAM: 0; D1 agonist: -4

How did O=C(COC(=O)Cc1ccc(Cl)cc1)NCCc1ccccc1 do in these assays?
D1 antagonist: -6; TRHR enhancer: -1; TRHR ag: 0; D1 agonist: 8

What do the screens show for `O=C(Nc1cccc(O)c1)c1cc(-c2ccccc2Cl)on1`?
D1 antagonist: -36*; TRHR enhancer: -11; TRHR ag: 0; D1 PAM: 4; D1 agonist: 8

How did CCOc1ccc(CCNC(=O)C(O)c2ccccc2)cc1 (centres undefined) do in these assays?
D1 antagonist: 2; TRHR enhancer: -13; TRHR ag: -1; D1 PAM: -1; D1 agonist: 0

Results for COC(=O)c1c(-c2cccs2)csc1NC(=O)c1ccc(OC)c(OC)c1 ?
D1 antagonist: 1; TRHR enhancer: -9; TRHR ag: 1; D1 PAM: -2; D1 agonist: 3

Results for CCN(CC)c1ccc(/C=C(/C#N)C(=O)NC(C)C)o1 ?
D1 antagonist: -7; TRHR enhancer: 0; TRHR ag: 20; D1 PAM: -4; D1 agonist: 57*

How did CN(CC(=O)Nc1ccccc1Cl)C(=O)COC(=O)c1ccc(Cl)cc1[N+](=O)[O-] do in these assays?
D1 antagonist: -42*; TRHR enhancer: 16; TRHR ag: -1; D1 PAM: -9; D1 agonist: 0

Results for COCCOc1ccc(C(F)(F)F)cc1NC(=O)c1ccc(C)cc1 ?
D1 antagonist: -12; TRHR enhancer: 6; TRHR ag: 0; D1 PAM: -5; D1 agonist: 3

What do the screens show for `CCc1nc2ccc(C(=O)Nc3cccc(C(C)=O)c3)cc2nc1CC`?
D1 antagonist: 7; TRHR enhancer: 1; TRHR ag: -1; D1 PAM: 5; D1 agonist: 0

What do the screens show for `CCCOc1ccc(Br)cc1CSC(=N)N`?
D1 antagonist: -20; TRHR enhancer: 9; TRHR ag: 1; D1 PAM: -1; D1 agonist: 49*
